Most compounds without a hit are left out; they make up all but 4.2% or so of the library.
tim23-1 inh: inhibits growth of tim23-1 mutant yeast; S. cerevisiae tim23-1 growth, BacTiter-Glo luminescence, 24 h; inhibition, % at 20 µM; 330,000 compounds, 1.3% hits; AID 463212;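 active means growth inhibition of the mutant yeast at or above 50%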;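 further: temperature-sensitive mutant grown at 25 °C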
TIM10 inh: growth inhibitors of TIM10 yeast strain | S. cerevisiae TIM10 strain growth, BacTiter-Glo luminescence, 24 h | inhibition, % at 10 µM | 330,000 compounds, 1.4% hits;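 active means inhibition of 40% or more at the single tested concentration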;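 further: wild-type TIM10 isogenic control strain grown at permissive 25 °C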
PfHsp90 set2: reduces growth (ATP signal) of yeast expressing P. falciparum Hsp90; 310,000 compounds, 0.32% hits; inhibition, % at 9.4 µM; S. cerevisiae expressing PfHsp90, BacTiter-Glo ATP, 48 h; yeast lacking PDR1 and PDR3 efflux regulators;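 active means every replicate shows inhibition above about 80%, whatever the replicate mean, limit read from the data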
NALP1 inh: blocks the NALP1 inflammasome reconstituted in yeast; S. cerevisiae NALP1/ASC/caspase-1 growth, X-gal OD620, 72 h; inhibition, % at 10 µM; 280,000 compounds, 0.61% hits; AID 2071; in the data active means inhibition mostly above about 24%, no sharp cut-off; inactive means mostly below about 32%
tim10-1 inh: inhibits growth of tim10-1 mutant yeast. S. cerevisiae tim10-1 ts strain growth, BacTiter-Glo, 24 h. inhibition, % at 20 µM. 330,000 compounds, 2.2% hits. AID 463190;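 active means inhibition of at least 40%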;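 further: mutant grown at 25 °C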
NALP3 yeast inh: inhibitors of NALP3 inflammasome in yeast; Yeast reconstituted NLRP3/ASC/caspase-1, beta-gal luminescence, 24 h; inhibition, % at 10 µM; 330,000 compounds, 0.39% hits; AID 2825;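 active means inhibition of 50% or more; inactive means inhibition below 50%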
tim23-1 conf: confirmation of tim23-1 mutant yeast growth inhibitors; inhibition, % at 20 µM; 4,400 compounds, 83% hits; shares compounds with tim23-1 inh; S. cerevisiae tim23-1 growth, BacTiter-Glo luminescence, 24 h;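 active means inhibition above about 39% in either of two replicate wells at 20 µM, limit read from the data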;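 further: temperature-sensitive tim23-1 mutant grown at 25 °C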
Large screens that a line does not name were inactive (follow-up assays come after a bar, where shown).

OCCCNc1cc(-c2ccccc2)nc2cc(-c3ccc(F)cc3)nn12	tim23-1 inh 51 | tim23-1 conf 55
O=C(Nc1ccc2c(c1)OCCO2)c1ccccc1F	tim23-1 inh 66 | tim23-1 conf 40
O=c1cc(CSc2nc3ccccc3c(=O)[nH]2)c2ccc(O)cc2o1	none (no result: tim23-1 inh, TIM10 inh, tim10-1 inh, NALP3 yeast inh)
COC(=O)C1=C(C(=O)OC)C(c2cc(Br)ccc2O)c2sc(=O)[nH]c2S1 (stereo not given)	none (no result: tim23-1 inh, TIM10 inh, tim10-1 inh, NALP3 yeast inh)
O=C(CCNC(=O)c1ccc(Br)cc1)Nc1nccs1	none
O=Cc1ccc(N2CCCC2)c([N+](=O)[O-])c1	none
O=C(O)c1ccc(CNCc2cccc(Oc3ccccc3)c2)cc1	none
O=C(Cc1cnc2ncnn2c1)N1CCc2c([nH]c3ccccc23)C1c1ccccn1 (stereo not given)	tim23-1 inh 59 | tim23-1 conf inactive
O=C(/C=C/c1ccccc1)NCCc1c[nH]c2ccccc12	tim23-1 inh 59.3 (no result: NALP1 inh) | tim23-1 conf 59.6
O=C1NC(=O)C(=Cc2ccc(Cl)cc2Cl)S1	none (no result: tim23-1 inh, TIM10 inh, NALP1 inh, tim10-1 inh, NALP3 yeast inh)
Cc1c2ccccc2nc2ccccc12	tim23-1 inh 70.4 (no result: NALP1 inh) | tim23-1 conf 62.6
Cc1ccc(S(=O)(=O)N2C[C@@H]3[C@H]4CC[C@H](C4)[C@@H]3[C@@H](C)[C@H]2C#N)cc1	tim23-1 inh 91 (no result: NALP1 inh, NALP3 yeast inh) | tim23-1 conf 40
O=C(NCc1ccccc1)C1CCC(=O)N(CCN2CCOCC2)C1 (stereo not given)	none
CC(C)(C)C(=O)c1sc(Nc2ccccc2)nc1N	tim23-1 inh 53.3 | tim23-1 conf 40.9
O=C(NC(=S)NCCc1ccccc1)c1ccccc1F	tim23-1 inh 51.4 | tim23-1 conf 44.5
O=C(CN1CCc2cc3c(cc2C1)OCCCO3)Nc1cccc(Br)c1	tim23-1 inh 60 | tim23-1 conf 74
Cc1cc2ccccn2c1C(=O)c1cc([N+](=O)[O-])cc([N+](=O)[O-])c1	tim23-1 inh 56.5 | tim23-1 conf 66.8
COc1ccc(/C=C/C(=O)OCc2nc3ccccc3c(=O)[nH]2)c(OC)c1	none
CCC1(c2ccc(OC)cc2)NC(=O)N(CC(=O)NC2CCCCC2C)C1=O (stereo not given)	none (no result: NALP1 inh)
COc1ncnc2sc(-c3ccccc3)cc12	none
C=CCNc1nc2ccccc2nc1NS(=O)(=O)c1ccc(Br)cc1	tim23-1 inh 50.3 | tim23-1 conf 54.5
Cc1ccc(NC(=O)c2ccc3c(c2)OCCO3)cc1C	tim23-1 inh 64 | tim23-1 conf 63
Cc1ccc(C(=O)Nc2ccc(NC(=O)c3cccs3)cc2)cc1[N+](=O)[O-]	none
O=C(N/C(=C\c1ccc(Br)cc1)C(=O)N1CCCC1)c1cccs1	none
COc1ccc(-c2oc3ccccc3c2C#CC(C)(C)O)cc1	tim23-1 inh 52.3 (no result: NALP1 inh) | tim23-1 conf 37.5
O=C1/C(=C/c2ccc(Br)cc2)Oc2cc(O)ccc21	tim23-1 inh 55.7 | tim23-1 conf 50.8
O=C(NC1CCCC1)c1cccc(Cl)c1	none
CCCn1c(N)c(C(=O)CSc2nnc(Cc3cccs3)n2C2CC2)c(=O)n(C)c1=O	none (no result: NALP1 inh)
CCOC(=O)[C@H](CCc1ccccc1)N[C@@H](C)C(=O)N1[C@H](C(=O)O)C[C@@H]2CCC[C@@H]21	none (no result: NALP1 inh)
CN(C)/C=C(/C(=O)c1ccccc1)n1cncn1	none
O=C(Cc1c[nH]c2ccccc12)Nc1ccccc1N1CCOCC1	none
Cc1ccc(NC(=O)c2ccc(Cl)c(NC(=O)c3cccs3)c2)cc1	tim23-1 inh 66.3 | tim23-1 conf 66.2
O=C(CCC(=O)N(CC(=O)NC1CCCC1)Cc1ccccc1Cl)Nc1nccs1	none
CCc1ccc2[nH]c(C(=O)Nc3ccc(Br)c(C)n3)cc2c1	none
COC(=O)CCN(Cc1cc(OC)ccc1OC)S(=O)(=O)c1ccccc1Br	tim23-1 inh 54.3 (no result: NALP1 inh, NALP3 yeast inh) | tim23-1 conf inactive
Cc1cc(SCC(=O)N(C)C2CCCCC2)nc2ccccc12	none (no result: NALP1 inh)
CN(CC(=O)Nc1ccc(F)cc1)C(=O)COC(=O)CCN1C(=O)C2CC=CCC2C1=O (stereo not given)	none
CSc1nc2ccc(NS(=O)(=O)c3ccc(Br)s3)cc2s1	tim23-1 inh 60.8 | tim23-1 conf 62.5
Cc1nnc(SCC(=O)NC2CCCCCC2)n1C(C)C	none
COc1ccc(S(=O)(=O)N2CCc3ccccc3C2)cc1	tim23-1 inh 53.3 | tim23-1 conf 45.5
Fc1ccc(Nc2nc(NCc3ccco3)c3ccccc3n2)cc1	tim23-1 inh 97.9 | tim23-1 conf inactive
O=c1c2c(n3cnnc3n1C1CCCCC1)-c1ccccc1CC21CCCCC1	tim23-1 inh 54 | tim23-1 conf inactive
COc1cc(/C=C/c2cccc[n+]2C)ccc1OCC(=O)Nc1ccccc1C	none
Cc1c(Cl)cccc1NC(=S)NCc1ccc(Cl)cc1	none (no result: NALP1 inh)
CCC(=O)CN(Cc1cc(OC)ccc1OC)S(=O)(=O)c1ccccc1Br	tim23-1 inh 57.7 (no result: NALP1 inh, NALP3 yeast inh) | tim23-1 conf inactive
COc1ccccc1Nc1ccc([N+](=O)[O-])cc1N	tim23-1 inh 55.3 | tim23-1 conf 40.6
c1ccc(-c2ccc3c(c2)NCCN3)cc1	none
CCOC(=O)c1sc(NC(=O)Nc2cccc(Cl)c2)cc1C	none
O=C(N/N=C/c1ccc(Br)s1)c1c[nH]c2ccccc12	tim23-1 inh 55 | tim23-1 conf 46
O=c1cc(CO)oc(CN2CCN(CCO)CC2)c1O	tim23-1 inh 94.6 | tim23-1 conf inactive
COC(=O)/C=C/c1cccc([C@H]2[C@@H]3C=CC[C@@H](C)[C@@H]3C(=O)N2Cc2ccccc2)c1	tim23-1 inh 51 (no result: NALP1 inh, NALP3 yeast inh) | tim23-1 conf inactive
CCOC(=O)C1CCN(C(=O)Cc2ccccc2OC)CC1	none
Cc1ccc(Cl)cc1NC(=O)Nc1cccs1	none
O=C(CCc1ccccc1)Oc1ccccc1[N+](=O)[O-]	tim23-1 inh 57 (no result: PfHsp90 set2, NALP1 inh) | tim23-1 conf 67
Clc1ccc(-c2cn3cccnc3n2)cc1Cl	tim23-1 inh 53.6 | tim23-1 conf inactive
Cc1cccc(Cn2cnc3ccccc32)c1	none
O=[N+]([O-])/C(C(Cl)=C(Cl)Cl)=C(\Nc1ccc(F)cc1)n1cncn1	tim23-1 inh 75 (no result: PfHsp90 set2) | tim23-1 conf inactive

Source: PubChem (several laboratories)
